In all, about 5,500 compounds went through this assay and about 2,000 (36%) were called active. Not shown: some 18% with an inconclusive outcome. Cut-off read from the data, not from the text of the source: active = normalized growth mostly below about 0.91 (no sharp cut-off); inconclusive = no clear call, values can overlap the other calls; inactive = mostly above about 0.92. This is one part of the list.
Experiment: chemical genetic growth profiling, strain panel (AID 1159580);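 note: tested at 20 µM; growth read once vehicle control cultures reached saturation at 30 °C; 1 = growth at the plate median or of vehicle wells; lower values mean less growth of the strain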
Conditions: growth OD

Measured: normalized growth

C[C@@H]1CC2C3C[C@H](F)C4=CC(=O)C=C[C@]4(C)[C@@]3(F)[C@@H](O)C[C@]2(C)[C@@]1(O)C(=O)COC(=O)C(C)(C)C (some centres not stated)
inactive: S. cerevisiae deletion strains, locus YJR075W, strain HOC1, active compounds read low 0.997 | S. cerevisiae deletion strains, locus YKL009W, strain mrt4, active compounds read low 0.982 | S. cerevisiae deletion strains, locus YKL068W, active compounds read low 1.01 | S. cerevisiae deletion strains, locus YKL085W, strain MDH1 (second series), active compounds read low 1 | S. cerevisiae deletion strains, locus YKL085W, strain MDH1, active compounds read low 1 | S. cerevisiae deletion strains, locus YKL160W, strain elf1, active compounds read low 0.978 | S. cerevisiae deletion strains, locus YKL190W, strain CNB1, active compounds read low 0.997 | S. cerevisiae deletion strains, locus YKR001C, strain vps1, active compounds read low 0.988 | S. cerevisiae deletion strains, locus YKR026C, strain gcn3, active compounds read low 0.997 | S. cerevisiae deletion strains, locus YKR091W, strain srl3, active compounds read low 0.996 | S. cerevisiae deletion strains, locus YLL001W, strain dnm1, active compounds read low 0.987 | S. cerevisiae deletion strains, locus YLL026W, active compounds read low 0.984 | S. cerevisiae deletion strains, locus YLL041C, strain sdh2, active compounds read low 1.01 | S. cerevisiae deletion strains, locus YLR027C, strain aat2, active compounds read low 0.987 | S. cerevisiae deletion strains, locus YLR039C, strain RIC1, active compounds read low 1.02 | S. cerevisiae deletion strains, locus YLR058C, strain SHM2, active compounds read low 1.01 | S. cerevisiae deletion strains, locus YLR102C, strain apc9, active compounds read low 1.01 | S. cerevisiae deletion strains, locus YLR113W, strain HOG1, active compounds read low 0.969 | S. cerevisiae deletion strains, locus YLR221C, strain rsa3, active compounds read low 0.99 | S. cerevisiae deletion strains, locus YLR258W, strain gsy2, active compounds read low 0.995 | S. cerevisiae deletion strains, locus YLR262C, strain YPT6 (second series), active compounds read low 0.98 | S. cerevisiae deletion strains, locus YLR262C, strain YPT6, active compounds read low 0.977 | S. cerevisiae deletion strains, locus YLR268W, strain sec22, active compounds read low 0.984 | S. cerevisiae deletion strains, locus YLR320W, strain mms22, active compounds read low 0.975 | S. cerevisiae deletion strains, locus YLR330W, strain CHS5, active compounds read low 1.01 | S. cerevisiae deletion strains, locus YLR342W, strain FKS1 (second series), active compounds read low 1.03 | S. cerevisiae deletion strains, locus YLR342W, strain FKS1, active compounds read low 0.978 | S. cerevisiae deletion strains, locus YLR357W, strain rsc2, active compounds read low 0.979 | S. cerevisiae deletion strains, locus YLR370C, strain arc18, active compounds read low 0.987 | S. cerevisiae deletion strains, locus YLR371W, strain rom2, active compounds read low 1.01 | S. cerevisiae deletion strains, locus YLR384C, strain iki3, active compounds read low 0.987 | S. cerevisiae deletion strains, locus YLR418C, strain cdc73, active compounds read low 1.03 | S. cerevisiae deletion strains, locus YML016C, strain PPZ1, active compounds read low 1 | S. cerevisiae deletion strains, locus YML032C, strain rad52, active compounds read low 1 | S. cerevisiae deletion strains, locus YML120C, strain ndi1, active compounds read low 0.999 | S. cerevisiae deletion strains, locus YML124C, strain tub3, active compounds read low 1 | S. cerevisiae deletion strains, locus YMR058W, strain fet3, active compounds read low 1.01 | S. cerevisiae deletion strains, locus YMR078C, strain ctf18, active compounds read low 1.01 | S. cerevisiae deletion strains, locus YMR125W, strain sto1, active compounds read low 1.01 | S. cerevisiae deletion strains, locus YMR129W, active compounds read low 0.988 | S. cerevisiae deletion strains, locus YMR205C, strain PFK2, active compounds read low 0.977 | S. cerevisiae deletion strains, locus YMR223W, strain ubp8, active compounds read low 1.04 | S. cerevisiae deletion strains, locus YMR231W, strain pep5, active compounds read low 0.998 | S. cerevisiae deletion strains, locus YMR263W, strain SAP30, active compounds read low 1.01 | S. cerevisiae deletion strains, locus YMR307W, strain GAS1, active compounds read low 0.95 | S. cerevisiae deletion strains, locus YNL067W, strain RPL9B, active compounds read low 0.998 | S. cerevisiae deletion strains, locus YNL071W, strain lat1, active compounds read low 1 | S. cerevisiae deletion strains, locus YNL183C, strain NPR1, active compounds read low 0.962 | S. cerevisiae deletion strains, locus YNL209W, strain ssb2, active compounds read low 0.996 | S. cerevisiae deletion strains, locus YNL233W, strain BNI4, active compounds read low 1.01 | S. cerevisiae deletion strains, locus YNL248C, strain rpa49, active compounds read low 1.01 | S. cerevisiae deletion strains, locus YNL250W, strain rad50, active compounds read low 1.02 | S. cerevisiae deletion strains, locus YNL271C, strain bni1, active compounds read low 1.01 | S. cerevisiae deletion strains, locus YNL298W, strain CLA4, active compounds read low 0.998 | S. cerevisiae deletion strains, locus YNL307C, strain MCK1, active compounds read low 1.02 | S. cerevisiae deletion strains, locus YNL322C, strain KRE1 (second series), active compounds read low 1 | S. cerevisiae deletion strains, locus YNR049C, strain mso1, active compounds read low 0.998 | S. cerevisiae deletion strains, locus YNR052C, strain pop2, active compounds read low 0.998 | S. cerevisiae deletion strains, locus YOL012C, strain htz1 1.17 | S. cerevisiae deletion strains, locus YOL147C, strain pex11, active compounds read low 1.01 | S. cerevisiae deletion strains, locus YOR001W, strain rrp6, active compounds read low 0.98 | S. cerevisiae deletion strains, locus YOR061W, strain CKA2, active compounds read low 1 | S. cerevisiae deletion strains, locus YOR069W, strain VPS5, active compounds read low 1.01 | S. cerevisiae deletion strains, locus YOR070C, strain gyp1, active compounds read low 0.999 | S. cerevisiae deletion strains, locus YOR080W, strain dia2, active compounds read low 0.979 | S. cerevisiae deletion strains, locus YOR083W, strain WHI5, active compounds read low 0.982 | S. cerevisiae deletion strains, locus YOR106W, strain vam3, active compounds read low 0.987 | S. cerevisiae deletion strains, locus YOR136W, strain idh2, active compounds read low 1.01 | S. cerevisiae deletion strains, locus YOR144C, strain elg1, active compounds read low 1 | S. cerevisiae deletion strains, locus YOR184W, strain ser1, active compounds read low 1.04 | S. cerevisiae deletion strains, locus YOR231W, strain MKK1, active compounds read low 0.976 | S. cerevisiae deletion strains, locus YOR265W, strain rbl2, active compounds read low 0.99 | S. cerevisiae deletion strains, locus YOR270C, strain vph1, active compounds read low 1.01 | S. cerevisiae deletion strains, locus YOR290C, strain snf2, active compounds read low 0.997 | S. cerevisiae deletion strains, locus YOR316C, strain cot1, active compounds read low 1.01 | S. cerevisiae deletion strains, locus YPL051W, strain arl3, active compounds read low 0.978 | S. cerevisiae deletion strains, locus YPL055C, strain LGE1, active compounds read low 0.999 | S. cerevisiae deletion strains, locus YPL078C, strain atp4, active compounds read low 0.974 | S. cerevisiae deletion strains, locus YPL106C, strain sse1, active compounds read low 0.946 | S. cerevisiae deletion strains, locus YPL240C, strain hsp82, active compounds read low 1 | S. cerevisiae deletion strains, locus YPL256C, strain CLN2, active compounds read low 0.992 | S. cerevisiae deletion strains, locus YPR119W, strain clb2, active compounds read low 1.01 | S. cerevisiae deletion strains, locus YPR141C, strain kar3, active compounds read low 1 | S. cerevisiae deletion strains, locus YPR163C, strain tif3, active compounds read low 1 | S. cerevisiae deletion strains, locus YPR167C, strain met16, active compounds read low 1.01 | S. cerevisiae deletion strains, strain wtn01, active compounds read low 1 | S. cerevisiae strains, strain wild type, active compounds read low 0.995
